Reference: the supplement of paper PMC10849652
Targets with a hit are over-represented here; the source holds about 8,800 in all. About 0.5% of all pairs of compound and target were hits.

Legend:
Assay in all cases: log2 fold change, soluble protein after heating vs DMSO (PISA); higher = thermal stabilisation; K562 lysate, 10 uM; active = over 0.2 and 3.5 SD of the protein, either way, in both replicates (recomputed)
alvocidib = compound: CN1CC[C@H](c2c(O)cc(O)c3c(=O)cc(-c4ccccc4Cl)oc23)[C@H](O)C1 [alvocidib]
Procedure, shortened: (§1)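 Quantification was by TMTpro 16plex LC-MS/MS with equalised channel sums, applied to the supernatant after 21,000xg for 90 min. Samples were crude K562 extract at 1 mg/mL protein in PBS pH 7.4 with 1 mM MgCl2, treated with 10 μM compound for 30 min, heated for 3 min across 48°C-58°C, pooled and brought to 0.5% NP-40 at 4°C. Values are log-two fold changes in thermal stability relative to solvent controls, from duplicates.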

Tubastatin A = compound: CN1CCc2c(c3ccccc3n2Cc2ccc(C(=O)NO)cc2)C1 [Tubastatin A]
Procedure, shortened: as §1

[1] = compound: CNC(=O)C1=CC=CC=C1NC2=NC(=NC=C2Cl)NC3=C(C=C(C=C3)N4CCOCC4)OC
Procedure, shortened: as §1

defactinib = compound: CNC(=O)c1ccc(Nc2ncc(C(F)(F)F)c(NCc3nccnc3N(C)S(C)(=O)=O)n2)cc1 [defactinib]
Procedure, shortened: as §1

[2] = compound: CNc1nc(-c2ccc3c(N)n[nH]c3c2)cc(N2C[C@@H](C(=O)NC3CCCCC3)CC[C@H]2C)n1
Procedure, shortened: as §1

encorafenib = compound: COC(=O)N[C@@H](C)CNc1nccc(-c2cn(C(C)C)nc2-c2cc(Cl)cc(NS(C)(=O)=O)c2F)n1 [encorafenib]
Procedure, shortened: as §1

[3] = compound: COC(=O)[C@H](CCSC)NC(=O)C1=C(C=C(C=C1)NC[C@H](CS)N)C2=CC=CC=C2
Procedure, shortened: as §1

alisertib = compound: COc1cc(Nc2ncc3c(n2)-c2ccc(Cl)cc2C(c2c(F)cccc2OC)=NC3)ccc1C(=O)O [alisertib]
Procedure, shortened: as §1

[4] = compound: COc1cc2nc(-c3cc(F)ccc3O)nc(N[C@@H]3CNC[C@H]3C(C)(C)O)c2cc1OC
Procedure, shortened: as §1

gefitinib = compound: COc1cc2ncnc(Nc3ccc(F)c(Cl)c3)c2cc1OCCCN1CCOCC1 [gefitinib]
Procedure, shortened: as §1

lapatinib = compound: CS(=O)(=O)CCNCc1ccc(-c2ccc3ncnc(Nc4ccc(OCc5cccc(F)c5)c(Cl)c4)c3c2)o1 [lapatinib]
Procedure, shortened: as §1

pictilisib = compound: CS(=O)(=O)N1CCN(Cc2cc3nc(-c4cccc5[nH]ncc45)nc(N4CCOCC4)c3s2)CC1 [pictilisib]
Procedure, shortened: as §1

crizotinib = compound: C[C@@H](Oc1cc(-c2cnn(C3CCNCC3)c2)cnc1N)c1c(Cl)ccc(F)c1Cl [crizotinib]
Procedure, shortened: as §1

[5] = compound: C[C@H](C1=CC=C(C=C1)C(=O)NC2=C3C=CNC3=NC=C2)N
Procedure, shortened: as §1

duvelisib = compound: C[C@H](Nc1ncnc2nc[nH]c12)c1cc2cccc(Cl)c2c(=O)n1-c1ccccc1 [duvelisib]
Procedure, shortened: as §1

gandotinib = compound: Cc1cc(Nc2cc(CN3CCOCC3)c3nc(C)c(Cc4ccc(Cl)cc4F)n3n2)n[nH]1 [gandotinib]
Procedure, shortened: as §1

tozasertib = compound: Cc1cc(Nc2cc(N3CCN(C)CC3)nc(Sc3ccc(NC(=O)C4CC4)cc3)n2)n[nH]1 [tozasertib]
Procedure, shortened: as §1

doramapimod = compound: Cc1ccc(-n2nc(C(C)(C)C)cc2NC(=O)Nc2ccc(OCCN3CCOCC3)c3ccccc23)cc1 [doramapimod]
Procedure, shortened: as §1

bafetinib = compound: Cc1ccc(NC(=O)c2ccc(CN3CC[C@H](N(C)C)C3)c(C(F)(F)F)c2)cc1Nc1nccc(-c2cncnc2)n1 [bafetinib]
Procedure, shortened: as §1

[6] = compound: Cc1cccc(CC(=O)N2CCc3c2ccc(-c2cn(C)c4ncnc(N)c24)c3F)n1
Procedure, shortened: as §1

Measured: log2 fold change

ATM (UniProt Q13315)
inactive: alvocidib -0.048 | Tubastatin A 0.013 | [1] 0.013 | defactinib 0.105 | [2] -0.005 | encorafenib -0.031 | [3] 0.087 | alisertib -0.01 | [4] 0.078 | gefitinib 0.022 | lapatinib -0.018 | pictilisib -0.055 | crizotinib -0.045 | [5] -0.112 | duvelisib -0.035 | gandotinib 0.014 | tozasertib -0.04 | doramapimod 0.051 | bafetinib -0.01 | [6] 0.08

CDC16 (UniProt Q13042)
Sequence of UniProt Q13042 (Q13042 whole entry, looked up): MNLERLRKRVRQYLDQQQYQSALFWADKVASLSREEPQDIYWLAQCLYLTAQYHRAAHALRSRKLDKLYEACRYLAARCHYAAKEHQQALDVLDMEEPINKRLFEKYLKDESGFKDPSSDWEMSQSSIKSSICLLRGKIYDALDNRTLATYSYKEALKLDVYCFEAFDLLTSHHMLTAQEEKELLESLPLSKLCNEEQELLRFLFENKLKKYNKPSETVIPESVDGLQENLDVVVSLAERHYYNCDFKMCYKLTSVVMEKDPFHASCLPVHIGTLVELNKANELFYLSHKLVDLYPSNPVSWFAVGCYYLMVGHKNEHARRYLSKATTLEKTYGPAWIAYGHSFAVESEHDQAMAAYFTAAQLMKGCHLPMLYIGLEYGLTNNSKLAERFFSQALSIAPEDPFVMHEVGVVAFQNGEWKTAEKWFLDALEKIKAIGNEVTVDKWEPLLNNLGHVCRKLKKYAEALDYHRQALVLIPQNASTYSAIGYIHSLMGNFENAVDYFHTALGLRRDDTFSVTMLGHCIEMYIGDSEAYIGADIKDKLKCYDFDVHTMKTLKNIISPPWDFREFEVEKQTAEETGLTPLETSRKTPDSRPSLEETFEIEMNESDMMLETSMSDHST
inactive: alvocidib 0.012 | Tubastatin A -0.1 | [1] 0.002 | defactinib -0.024 | [2] -0.097 | encorafenib 0.032 | [3] -0.133 | alisertib -0.008 | [4] -0.037 | gefitinib 0.017 | lapatinib 0.016 | pictilisib 0 | crizotinib 0.009 | [5] 0.047 | duvelisib 0.011 | gandotinib -0.095 | tozasertib 0.06 | doramapimod 0.014 | bafetinib -0.039 | [6] -0.057

CANX isoform 2 (UniProt P27824)
inactive: alvocidib -0.024 | Tubastatin A 0.05 | [1] -0.006 | defactinib 0.002 | [2] -0.003 | encorafenib 0.027 | [3] -0.015 | alisertib -0.008 | [4] 0.023 | gefitinib 0.008 | lapatinib 0.018 | pictilisib 0.037 | crizotinib -0.002 | [5] -0.037 | duvelisib 0.015 | gandotinib 0.026 | tozasertib 0.015 | doramapimod 0.006 | bafetinib 0.017 | [6] 0.052

CELF2 isoform 3 (UniProt O95319)
Sequence of UniProt O95319 (O95319 whole entry, looked up): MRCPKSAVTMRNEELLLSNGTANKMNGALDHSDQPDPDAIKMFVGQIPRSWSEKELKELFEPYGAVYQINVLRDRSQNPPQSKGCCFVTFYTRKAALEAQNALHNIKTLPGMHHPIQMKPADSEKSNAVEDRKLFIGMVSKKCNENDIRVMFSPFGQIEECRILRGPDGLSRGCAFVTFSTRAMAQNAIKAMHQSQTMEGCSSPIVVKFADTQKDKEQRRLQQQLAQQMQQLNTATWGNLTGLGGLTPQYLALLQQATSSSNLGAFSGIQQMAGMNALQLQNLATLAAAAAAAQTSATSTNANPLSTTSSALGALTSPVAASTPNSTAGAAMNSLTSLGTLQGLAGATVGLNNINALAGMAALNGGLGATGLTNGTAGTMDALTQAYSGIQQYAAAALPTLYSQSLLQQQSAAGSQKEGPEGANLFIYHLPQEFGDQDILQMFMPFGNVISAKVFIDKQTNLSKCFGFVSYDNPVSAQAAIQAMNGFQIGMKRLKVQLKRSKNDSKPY
inactive: alvocidib 0.067 | Tubastatin A -0.025 | [1] 0.019 | defactinib 0.018 | [2] -0.02 | encorafenib 0.108 | [3] -0.031 | alisertib 0.037 | [4] -0.079 | gefitinib -0.061 | lapatinib 0.039 | pictilisib 0.032 | crizotinib 0.072 | [5] 0.104 | duvelisib -0.001 | gandotinib -0.052 | tozasertib 0.017 | bafetinib -0.042 | [6] -0.124
active: doramapimod -0.579

CAMK1 (UniProt Q14012)
Sequence of UniProt Q14012 (Q14012 whole entry, looked up): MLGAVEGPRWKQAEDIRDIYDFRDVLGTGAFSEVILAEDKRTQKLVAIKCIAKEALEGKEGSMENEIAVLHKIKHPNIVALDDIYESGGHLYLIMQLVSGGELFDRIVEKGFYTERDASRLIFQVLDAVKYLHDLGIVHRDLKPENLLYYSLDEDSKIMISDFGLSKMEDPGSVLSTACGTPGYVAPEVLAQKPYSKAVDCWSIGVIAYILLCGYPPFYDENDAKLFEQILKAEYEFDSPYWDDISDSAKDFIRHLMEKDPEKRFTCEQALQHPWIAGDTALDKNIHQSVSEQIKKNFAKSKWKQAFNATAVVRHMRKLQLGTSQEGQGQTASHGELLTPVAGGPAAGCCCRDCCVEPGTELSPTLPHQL
inactive: alvocidib -0.074 | Tubastatin A 0 | [1] 0.067 | defactinib 0.04 | [2] -0.036 | encorafenib -0.054 | [3] -0.032 | alisertib 0.016 | [4] 0.029 | gefitinib -0.01 | lapatinib -0.037 | pictilisib -0.058 | crizotinib -0.078 | [5] -0.145 | duvelisib -0.042 | gandotinib 0.187 | tozasertib 0.05 | doramapimod -0.006 | bafetinib -0.047
active: [6] 0.314

C2CD5 isoform 3 (UniProt Q86YS7)
Sequence of UniProt Q86YS7 (Q86YS7 whole entry, looked up): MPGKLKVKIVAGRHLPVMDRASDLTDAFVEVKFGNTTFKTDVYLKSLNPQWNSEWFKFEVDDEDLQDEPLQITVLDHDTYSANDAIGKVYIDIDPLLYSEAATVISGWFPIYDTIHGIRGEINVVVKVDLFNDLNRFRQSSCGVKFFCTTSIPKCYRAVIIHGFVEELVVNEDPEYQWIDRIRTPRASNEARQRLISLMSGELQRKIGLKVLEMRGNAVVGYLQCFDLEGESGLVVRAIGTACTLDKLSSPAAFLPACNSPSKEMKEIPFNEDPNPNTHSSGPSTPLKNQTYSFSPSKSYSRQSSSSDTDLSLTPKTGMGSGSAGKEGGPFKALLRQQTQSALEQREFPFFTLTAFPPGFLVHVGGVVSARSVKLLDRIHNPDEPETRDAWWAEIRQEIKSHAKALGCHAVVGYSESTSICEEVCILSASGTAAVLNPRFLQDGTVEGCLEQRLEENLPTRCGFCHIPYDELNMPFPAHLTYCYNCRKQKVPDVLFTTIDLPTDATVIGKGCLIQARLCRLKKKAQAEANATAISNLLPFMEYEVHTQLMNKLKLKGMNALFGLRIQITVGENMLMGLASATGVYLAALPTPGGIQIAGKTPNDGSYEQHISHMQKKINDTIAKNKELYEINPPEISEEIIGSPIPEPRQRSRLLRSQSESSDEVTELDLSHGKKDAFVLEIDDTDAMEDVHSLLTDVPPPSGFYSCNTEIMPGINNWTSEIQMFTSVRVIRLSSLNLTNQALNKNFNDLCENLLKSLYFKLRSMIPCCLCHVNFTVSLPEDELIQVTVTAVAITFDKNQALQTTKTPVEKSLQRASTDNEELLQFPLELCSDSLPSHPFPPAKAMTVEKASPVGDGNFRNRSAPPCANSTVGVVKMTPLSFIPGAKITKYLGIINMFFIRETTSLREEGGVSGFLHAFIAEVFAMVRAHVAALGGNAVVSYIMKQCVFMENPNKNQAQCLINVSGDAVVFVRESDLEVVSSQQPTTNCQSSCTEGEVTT
active: [5] -0.26 | [6] 0.28
inactive: alvocidib -0.157 | Tubastatin A 0.006 | [1] -0.003 | defactinib -0.002 | [2] 0.01 | encorafenib 0.054 | [3] -0.028 | alisertib -0.016 | [4] 0.016 | gefitinib 0.054 | lapatinib -0.031 | pictilisib -0.029 | crizotinib -0.028 | duvelisib -0.009 | gandotinib 0.125 | tozasertib -0.038 | doramapimod 0.035 | bafetinib -0.056

CDC40 (UniProt O60508)
Sequence of UniProt O60508 (O60508 whole entry, looked up): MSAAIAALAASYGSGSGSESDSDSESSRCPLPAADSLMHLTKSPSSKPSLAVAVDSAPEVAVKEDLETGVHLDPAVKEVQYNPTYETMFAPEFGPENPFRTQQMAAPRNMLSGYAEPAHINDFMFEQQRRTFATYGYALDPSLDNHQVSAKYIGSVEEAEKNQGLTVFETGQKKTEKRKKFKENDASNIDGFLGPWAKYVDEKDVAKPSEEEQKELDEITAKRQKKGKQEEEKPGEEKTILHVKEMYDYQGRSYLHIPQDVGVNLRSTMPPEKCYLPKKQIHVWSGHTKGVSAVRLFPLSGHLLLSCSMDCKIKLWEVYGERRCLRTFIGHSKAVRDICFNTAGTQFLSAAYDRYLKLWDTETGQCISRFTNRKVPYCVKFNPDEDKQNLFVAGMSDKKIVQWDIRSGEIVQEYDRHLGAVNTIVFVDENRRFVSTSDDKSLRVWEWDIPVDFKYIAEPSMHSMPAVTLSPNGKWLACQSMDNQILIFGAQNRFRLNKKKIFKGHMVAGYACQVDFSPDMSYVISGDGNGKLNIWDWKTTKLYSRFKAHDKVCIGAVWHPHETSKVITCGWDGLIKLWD
inactive: alvocidib 0.016 | Tubastatin A 0.147 | [1] 0.045 | defactinib -0.002 | [2] 0.069 | encorafenib 0.095 | [3] 0.069 | alisertib -0.049 | [4] 0.034 | gefitinib -0.021 | lapatinib -0.028 | pictilisib 0.039 | crizotinib -0.053 | [5] -0.027 | duvelisib 0 | gandotinib 0.002 | tozasertib -0.038 | doramapimod -0.005 | bafetinib -0.033 | [6] 0.006

CEP76 (UniProt Q8TAP6)
Sequence of UniProt Q8TAP6 (Q8TAP6 whole entry, looked up): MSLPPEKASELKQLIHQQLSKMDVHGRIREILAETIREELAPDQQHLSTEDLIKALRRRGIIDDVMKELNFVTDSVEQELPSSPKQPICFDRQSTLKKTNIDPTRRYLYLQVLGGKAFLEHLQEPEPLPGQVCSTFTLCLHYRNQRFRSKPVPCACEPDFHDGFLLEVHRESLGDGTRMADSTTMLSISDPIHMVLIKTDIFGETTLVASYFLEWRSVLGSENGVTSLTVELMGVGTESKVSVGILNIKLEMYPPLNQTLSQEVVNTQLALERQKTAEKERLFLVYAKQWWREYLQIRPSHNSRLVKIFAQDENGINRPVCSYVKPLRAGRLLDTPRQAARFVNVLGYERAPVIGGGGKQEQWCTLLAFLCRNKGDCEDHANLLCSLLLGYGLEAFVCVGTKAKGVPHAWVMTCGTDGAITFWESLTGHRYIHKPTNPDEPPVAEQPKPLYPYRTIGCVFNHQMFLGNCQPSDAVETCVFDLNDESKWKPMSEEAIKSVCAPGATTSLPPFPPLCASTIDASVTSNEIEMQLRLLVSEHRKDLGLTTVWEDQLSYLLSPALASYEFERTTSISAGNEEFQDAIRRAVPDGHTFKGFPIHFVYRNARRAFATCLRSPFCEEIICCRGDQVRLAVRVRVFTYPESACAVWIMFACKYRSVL
inactive: alvocidib -0.031 | Tubastatin A -0.015 | [1] 0.03 | defactinib 0.084 | [2] -0.023 | encorafenib -0.006 | [3] 0.005 | alisertib 0.002 | [4] 0 | gefitinib 0.001 | lapatinib -0.031 | pictilisib -0.073 | crizotinib -0.106 | [5] -0.063 | duvelisib 0.141 | gandotinib 0.007 | tozasertib 0.079 | doramapimod 0.085 | bafetinib -0.115 | [6] 0.027

CAMK2G isoform 8 (UniProt Q13555)
Sequence of UniProt Q13555 (Q13555 whole entry, looked up): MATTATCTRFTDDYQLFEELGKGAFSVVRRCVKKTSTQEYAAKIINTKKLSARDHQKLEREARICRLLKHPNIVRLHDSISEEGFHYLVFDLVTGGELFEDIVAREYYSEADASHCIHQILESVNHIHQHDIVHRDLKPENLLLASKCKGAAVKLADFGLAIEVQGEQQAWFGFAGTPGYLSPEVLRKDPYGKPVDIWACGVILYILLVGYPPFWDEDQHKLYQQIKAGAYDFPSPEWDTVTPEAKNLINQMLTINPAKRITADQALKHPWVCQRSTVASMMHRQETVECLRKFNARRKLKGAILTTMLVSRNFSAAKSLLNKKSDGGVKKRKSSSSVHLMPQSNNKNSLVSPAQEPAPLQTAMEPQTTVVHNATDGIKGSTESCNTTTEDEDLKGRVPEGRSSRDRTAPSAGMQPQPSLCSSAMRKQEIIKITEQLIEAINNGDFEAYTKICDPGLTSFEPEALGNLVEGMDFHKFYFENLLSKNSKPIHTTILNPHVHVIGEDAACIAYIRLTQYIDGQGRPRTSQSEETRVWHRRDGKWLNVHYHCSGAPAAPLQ
inactive: Tubastatin A -0.098 | [1] 0.223 | defactinib 0.006 | [2] 0.034 | encorafenib -0.199 | [3] -0.007 | alisertib -0.013 | [4] 0.144 | gefitinib -0.013 | lapatinib -0.013 | pictilisib -0.008 | crizotinib -0.177 | [5] -0.053 | duvelisib -0.083 | gandotinib 0.085 | tozasertib -0.037 | doramapimod -0.049 | bafetinib 0.001 | [6] -0.07
active: alvocidib 0.334

AURKAIP1 (UniProt Q9NWT8)
inactive: alvocidib 0.026 | Tubastatin A 0.219 | [1] -0.02 | defactinib 0.083 | [2] 0.072 | encorafenib 0.077 | [3] -0.057 | alisertib 0.067 | [4] 0.098 | gefitinib -0.032 | lapatinib -0.001 | pictilisib 0.051 | crizotinib 0.021 | [5] -0.017 | duvelisib 0.012 | gandotinib -0.03 | tozasertib 0.028 | doramapimod -0.039 | bafetinib -0.029 | [6] -0.04

CDAN1 (UniProt Q8IWY9)
inactive: alvocidib -0.034 | Tubastatin A -0.051 | [1] 0.049 | defactinib 0.039 | [2] 0.017 | encorafenib -0.018 | [3] 0.093 | alisertib 0.02 | [4] -0.022 | gefitinib -0.012 | lapatinib 0.009 | pictilisib -0.05 | crizotinib -0.038 | [5] 0 | duvelisib 0.026 | gandotinib -0.073 | tozasertib 0.068 | doramapimod -0.021 | bafetinib -0.056 | [6] 0.051

CHD3 isoform 3 (UniProt Q12873)
inactive: alvocidib 0.003 | Tubastatin A -0.074 | [1] 0.015 | defactinib 0.006 | [2] 0.02 | encorafenib 0.029 | [3] 0.085 | alisertib 0.047 | [4] 0.01 | gefitinib -0.014 | lapatinib -0.022 | pictilisib -0.02 | crizotinib 0.009 | [5] 0.014 | duvelisib -0.022 | gandotinib -0.013 | tozasertib -0.002 | doramapimod 0.028 | bafetinib -0.047 | [6] 0.033

CARD11 (UniProt Q9BXL7)
inactive: alvocidib 0.073 | Tubastatin A -0.023 | [1] 0.022 | defactinib -0.005 | [2] -0.029 | encorafenib -0.021 | [3] 0.072 | alisertib -0.028 | [4] 0.025 | gefitinib 0.014 | lapatinib 0.001 | crizotinib -0.018 | [5] -0.025 | duvelisib 0.029 | gandotinib -0.035 | tozasertib -0.021 | doramapimod 0.028 | bafetinib -0.059 | [6] 0.038
active: pictilisib -0.287

CASP9 (UniProt P55211)
Sequence of UniProt P55211 (P55211 whole entry, looked up): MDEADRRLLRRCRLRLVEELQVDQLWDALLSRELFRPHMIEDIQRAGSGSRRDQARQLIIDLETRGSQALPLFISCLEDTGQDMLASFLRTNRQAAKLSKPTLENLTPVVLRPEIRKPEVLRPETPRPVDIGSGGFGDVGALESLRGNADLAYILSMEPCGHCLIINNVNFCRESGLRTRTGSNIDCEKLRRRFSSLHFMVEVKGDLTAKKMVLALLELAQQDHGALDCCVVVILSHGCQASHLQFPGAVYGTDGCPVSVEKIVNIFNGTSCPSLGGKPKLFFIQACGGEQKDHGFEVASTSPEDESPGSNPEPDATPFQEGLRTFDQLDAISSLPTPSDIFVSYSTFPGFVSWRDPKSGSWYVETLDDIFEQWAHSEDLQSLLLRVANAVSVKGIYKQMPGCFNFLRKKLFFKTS
inactive: alvocidib -0.01 | Tubastatin A -0.043 | [1] -0.021 | defactinib 0.039 | [2] -0.014 | encorafenib 0.023 | [3] -0.077 | alisertib 0.014 | [4] 0.017 | gefitinib 0.052 | lapatinib 0.003 | pictilisib 0.011 | crizotinib -0.047 | [5] -0.036 | duvelisib 0.036 | gandotinib -0.027 | tozasertib 0.017 | doramapimod 0.009 | bafetinib -0.069 | [6] 0.082

ATP2B4 (UniProt P23634)
inactive: alvocidib -0.116 | Tubastatin A 0.015 | [1] -0.006 | defactinib -0.043 | [2] 0.001 | encorafenib 0.021 | [3] -0.041 | alisertib -0.104 | [4] 0.009 | gefitinib 0.023 | lapatinib -0.022 | pictilisib -0.018 | crizotinib 0.018 | [5] -0.166 | duvelisib 0.053 | gandotinib 0.082 | tozasertib 0.046 | doramapimod 0.049 | bafetinib -0.125
active: [6] 0.221

CAPNS1 (UniProt P04632)
Sequence of UniProt P04632 (P04632 whole entry, looked up): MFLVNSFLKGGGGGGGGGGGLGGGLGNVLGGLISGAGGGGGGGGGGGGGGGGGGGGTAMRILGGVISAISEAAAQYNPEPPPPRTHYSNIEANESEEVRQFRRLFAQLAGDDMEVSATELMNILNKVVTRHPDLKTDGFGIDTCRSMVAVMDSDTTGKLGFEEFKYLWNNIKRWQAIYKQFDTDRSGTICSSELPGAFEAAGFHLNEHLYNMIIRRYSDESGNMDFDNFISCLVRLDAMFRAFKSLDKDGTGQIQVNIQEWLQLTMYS
inactive: alvocidib 0.021 | Tubastatin A -0.022 | [1] 0.032 | defactinib 0.027 | [2] -0.005 | encorafenib 0.022 | [3] -0.129 | alisertib -0.012 | [4] -0.051 | gefitinib -0.062 | lapatinib 0.064 | pictilisib 0.024 | crizotinib 0.047 | [5] -0.21 | duvelisib -0.015 | gandotinib 0.15 | tozasertib -0.042 | doramapimod 0.079 | bafetinib 0.016 | [6] 0.005
